For 40 compounds, growth inhibition results are on record in PubChem BioAssay (NCI).

The panel holds about 79,000 compounds, 15% with a hit somewhere; the sample as a whole holds those more often. Values without a mark were called inactive. The source made the active and inactive calls. No stated cut-off is given here; in the data, active means growth inhibition above about 70%; inactive means the rest.

One assay is described as follows: NCI Yeast Anticancer Drug Screen. Data for the mlh1 rad18 strain (AID 175). The note with it: S. cerevisiae mlh1 rad18 strain growth inhibition; at 50.0 µM (retest, dose inferred, filed as 5.0); hits give high values. Put shortly:
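Growth inhibition of the yeast strain was measured after compound exposure and expressed relative to vehicle-treated controls. The strain carries defined defects in DNA damage repair.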
As to `O=[n+]1c2c(n([O-])c3ccc4ccccc4c31)-c1cccc3cccc-2c13`, the growth inhibition is 1%.

For the compound `COc1ccc(C(=O)Cc2ccc(Cl)cc2)cc1OC`, the growth inhibition is -22%.

In the case of `CCN(CC)CCC(=O)c1ccc(Oc2ccc(C)cc2)cc1`, the growth inhibition is 81% (active).

On to `BrC(Br)=C1C(=C(Br)Br)C(Br)C1Br` (stereo not given), for which the growth inhibition is 71% (active).

For `O=C(O)C(Cc1cc(I)c(O)c(I)c1)c1ccccc1` (stereo not given), the growth inhibition is 45%.

Turning to `CC1(C)OC2C(COC(c3ccccc3)(c3ccccc3)c3ccccc3)OC(n3ccc(=O)[nH]c3=O)C2O1` (stereo not given), the growth inhibition is 95% (active).

In the case of `Clc1ccc(C2=CCN3CC=C(c4ccc(Cl)cc4)C23)cc1`, the growth inhibition was 39%.

Take `Nc1ccc([N+](=O)[O-])cc1Nc1c2ccccc2nc2ccccc12`: the growth inhibition was 37%.

Turning to `COc1c2c3c(ccnc3c3ccccc13)C(=O)N2C`, the growth inhibition is 76% (active).

`O=C1/C(=C/c2ccc([N+](=O)[O-])cc2)CNC/C1=C\c1ccc([N+](=O)[O-])cc1`: the growth inhibition is 99% (active).

For the compound `Clc1ccc(-c2nnn3ccccc23)cc1`, the growth inhibition is 51%.

`O=Cc1ccc([N+](=O)[O-])o1`: the growth inhibition is 99% (active).

For the compound `CN(C)Cc1cc(C(C)(C)C)cc(C2CCCCC2)c1O`, the growth inhibition was 94% (active).

For `COc1ccc2c(c1)CN([C@@H](C)[C@H]1CC[C@H]3[C@@H]4CC[C@H]5C[C@@H](O)CC[C@]5(C)[C@H]4CC[C@]13C)CO2`, the growth inhibition was 99% (active).

For `FC(F)(F)c1ccc(NC(=S)SCc2ccc3c(c2)OCO3)cc1`, the growth inhibition is 24%.

Turning to `Nc1cc(F)c2c(c1F)C(=O)c1cc(F)ccc1-2`, the growth inhibition was 78% (active).

Consider `CC12CCCCC1CCC(Br)C2=O` (stereo not given), for which the growth inhibition is -55%.

With `CC(C)c1cc(O)c(C(C)(C)C)cc1Cl`, the growth inhibition is 47%.

For the compound `CCCOC(=O)CCCC(=O)N(CC)CC`, the growth inhibition was -11%.

For `CCOC(=O)c1cc(Cc2ccccc2)c(=O)n(C)c1-c1ccccc1`, the growth inhibition was 86% (active).

In the case of `COS(=O)c1cc(Cl)cc(Cl)c1OC(=O)CSSCC(=O)Oc1c(Cl)cc(Cl)cc1S(=O)OC` (stereo not given), the growth inhibition is 99% (active).

On to `ICCCCSc1cc(-c2ccccc2)[o+]c2ccccc12`, for which the growth inhibition was 71% (active).

For the compound `Nc1cc(Cl)c2c(c1)Cc1ccccc1-2`, the growth inhibition is 94% (active).

`Cc1ccc(S(=O)(=O)NCCSSCCNS(=O)(=O)c2ccc(C)cc2)cc1`: the growth inhibition was 96% (active).

For the compound `OC(Cc1cccnc1)(c1ccccc1)c1ccc(Cl)cc1` (stereo not given), the growth inhibition is 71% (active).

For the compound `Cc1ccc(C2=CC(=O)/C(=C\C(=O)c3ccc(Cl)cc3)O2)cc1`, the growth inhibition was 37%.

On to `O=C(Nc1ncnc2c1ncn2C1CC(O)C(CO)O1)c1ccccc1` (stereo not given), for which the growth inhibition is 4%.

As for `O=C1CSC(=S)N1c1ccc(F)cc1F`, the growth inhibition is 89% (active).

Turning to `CCCOC(=O)C(Br)C(Br)C(=O)OCCC` (stereo not given), the growth inhibition is 98% (active).

As for `c1ccc2nc3[nH]c4ccccc4c3cc2c1`, the growth inhibition is 45%.

On to `O=S(=O)(c1ccc(NC(=S)NCc2ccncc2)cc1)N1CCCCC1`, for which the growth inhibition is -8%.

As for `Nc1ccccc1Sc1ccccc1`, the growth inhibition is 78% (active).

`CCC(Cl)COP(=O)(OCC(Cl)CC)OC(c1ccc(Cl)c(Cl)c1)P(=O)(OCC(Cl)CC)OCC(Cl)CC` (stereo not given): the growth inhibition is 37%.

On to `O=C(O)/C=C\c1cc2ccccc2c2ccccc12`, for which the growth inhibition was 99% (active).

Consider `COC(=O)C1C2CC3c4[nH]c5cc(OC)c(Br)cc5c4CCN3CC2CC(OC(=O)c2cc(OC)c(OC)c(OC)c2)C1OC` (stereo not given), for which the growth inhibition was 97% (active).

Turning to `Cc1c2ccnc(-c3ccc(F)cc3)c2cc2c1[nH]c1ccccc12`, the growth inhibition was 11%.

Regarding `COc1cc2cc[n+]3c4ccc([N+](=O)[O-])cc4ccc3c2cc1OC`, the growth inhibition was 69%.

Consider `CCCCCCCCC1N(C)CCCN1C`, for which the growth inhibition is 98% (active).

In the case of `CC1(C)OC2C(COC(c3ccccc3)(c3ccccc3)c3ccccc3)OC(n3cnc4c(=O)[nH]cnc43)C2O1` (stereo not given), the growth inhibition was 98% (active).

For the compound `COc1cccc2c1C(=O)c1c(O)c3c(c(O)c1C2=O)C[C@@](O)(C(=O)CO)C[C@@H]3OC1CC(N(C)C)C(O)C(C)O1` (stereo not given in full), the growth inhibition is 94% (active).

The same assay, now with this note: S. cerevisiae mlh1 rad18 strain growth inhibition; at 50.0 µM; hits give high values.
For `O=[n+]1c2c(n([O-])c3ccc4ccccc4c31)-c1cccc3cccc-2c13`, the growth inhibition was -5.75%.

With `COc1ccc(C(=O)Cc2ccc(Cl)cc2)cc1OC`, the growth inhibition was 16.6%.

As for `CCN(CC)CCC(=O)c1ccc(Oc2ccc(C)cc2)cc1`, the growth inhibition is 53.1%.

Regarding `BrC(Br)=C1C(=C(Br)Br)C(Br)C1Br` (stereo not given), the growth inhibition is 71.6% (active).

In the case of `O=C(O)C(Cc1cc(I)c(O)c(I)c1)c1ccccc1` (stereo not given), the growth inhibition was 57.5%.

For `CC1(C)OC2C(COC(c3ccccc3)(c3ccccc3)c3ccccc3)OC(n3ccc(=O)[nH]c3=O)C2O1` (stereo not given), the growth inhibition was 70.5% (active).

In the case of `Clc1ccc(C2=CCN3CC=C(c4ccc(Cl)cc4)C23)cc1`, the growth inhibition was 99.8% (active).

Turning to `Nc1ccc([N+](=O)[O-])cc1Nc1c2ccccc2nc2ccccc12`, the growth inhibition is 31.4%.

Regarding `COc1c2c3c(ccnc3c3ccccc13)C(=O)N2C`, the growth inhibition is 75% (active).

Regarding `O=C1/C(=C/c2ccc([N+](=O)[O-])cc2)CNC/C1=C\c1ccc([N+](=O)[O-])cc1`, the growth inhibition was 75.7% (active).

For the compound `Clc1ccc(-c2nnn3ccccc23)cc1`, the growth inhibition was 94.1% (active).

Regarding `O=Cc1ccc([N+](=O)[O-])o1`, the growth inhibition was 99.5% (active).

Take `CN(C)Cc1cc(C(C)(C)C)cc(C2CCCCC2)c1O`: the growth inhibition was 92.4% (active).

For `COc1ccc2c(c1)CN([C@@H](C)[C@H]1CC[C@H]3[C@@H]4CC[C@H]5C[C@@H](O)CC[C@]5(C)[C@H]4CC[C@]13C)CO2`, the growth inhibition is 98.4% (active).

On to `FC(F)(F)c1ccc(NC(=S)SCc2ccc3c(c2)OCO3)cc1`, for which the growth inhibition is 93.2% (active).

Turning to `Nc1cc(F)c2c(c1F)C(=O)c1cc(F)ccc1-2`, the growth inhibition is 80.7% (active).

As to `CC12CCCCC1CCC(Br)C2=O` (stereo not given), the growth inhibition is 61.6%.

For `CC(C)c1cc(O)c(C(C)(C)C)cc1Cl`, the growth inhibition is 86.8% (active).

With `CCCOC(=O)CCCC(=O)N(CC)CC`, the growth inhibition was 19.5%.

Regarding `CCOC(=O)c1cc(Cc2ccccc2)c(=O)n(C)c1-c1ccccc1`, the growth inhibition was 50.1%.

As to `COS(=O)c1cc(Cl)cc(Cl)c1OC(=O)CSSCC(=O)Oc1c(Cl)cc(Cl)cc1S(=O)OC` (stereo not given), the growth inhibition is 99% (active).

As to `ICCCCSc1cc(-c2ccccc2)[o+]c2ccccc12`, the growth inhibition is 88.8% (active).

`Nc1cc(Cl)c2c(c1)Cc1ccccc1-2`: the growth inhibition was 86.8% (active).

As for `Cc1ccc(S(=O)(=O)NCCSSCCNS(=O)(=O)c2ccc(C)cc2)cc1`, the growth inhibition was 95.4% (active).

For the compound `OC(Cc1cccnc1)(c1ccccc1)c1ccc(Cl)cc1` (stereo not given), the growth inhibition is 98% (active).

For `Cc1ccc(C2=CC(=O)/C(=C\C(=O)c3ccc(Cl)cc3)O2)cc1`, the growth inhibition is 58%.

As to `O=C(Nc1ncnc2c1ncn2C1CC(O)C(CO)O1)c1ccccc1` (stereo not given), the growth inhibition is -17.8%.

Consider `O=C1CSC(=S)N1c1ccc(F)cc1F`, for which the growth inhibition was 70.2% (active).

Take `CCCOC(=O)C(Br)C(Br)C(=O)OCCC` (stereo not given): the growth inhibition is 90.5% (active).

As for `c1ccc2nc3[nH]c4ccccc4c3cc2c1`, the growth inhibition is 69.2%.

For the compound `O=S(=O)(c1ccc(NC(=S)NCc2ccncc2)cc1)N1CCCCC1`, the growth inhibition was 6.9%.

For the compound `Nc1ccccc1Sc1ccccc1`, the growth inhibition is 71% (active).

Take `CCC(Cl)COP(=O)(OCC(Cl)CC)OC(c1ccc(Cl)c(Cl)c1)P(=O)(OCC(Cl)CC)OCC(Cl)CC` (stereo not given): the growth inhibition is 85.7% (active).

Consider `O=C(O)/C=C\c1cc2ccccc2c2ccccc12`, for which the growth inhibition is 98.6% (active).

Take `COC(=O)C1C2CC3c4[nH]c5cc(OC)c(Br)cc5c4CCN3CC2CC(OC(=O)c2cc(OC)c(OC)c(OC)c2)C1OC` (stereo not given): the growth inhibition was 86.6% (active).

Consider `Cc1c2ccnc(-c3ccc(F)cc3)c2cc2c1[nH]c1ccccc12`, for which the growth inhibition was -5.15%.

Take `COc1cc2cc[n+]3c4ccc([N+](=O)[O-])cc4ccc3c2cc1OC`: the growth inhibition was 46%.

Turning to `CCCCCCCCC1N(C)CCCN1C`, the growth inhibition was 99.5% (active).

For `CC1(C)OC2C(COC(c3ccccc3)(c3ccccc3)c3ccccc3)OC(n3cnc4c(=O)[nH]cnc43)C2O1` (stereo not given), the growth inhibition is 61.9%.

`COc1cccc2c1C(=O)c1c(O)c3c(c(O)c1C2=O)C[C@@](O)(C(=O)CO)C[C@@H]3OC1CC(N(C)C)C(O)C(C)O1` (stereo not given in full): the growth inhibition is 90.7% (active).
